Reference: PubChem BioAssay (NCATS)
The source made the active and inactive calls. Entries that show only a call come without a potency. Calls follow the shape of the dose curve; as a rule, active = well fitted inhibition curve with a large enough effect; inconclusive = small, poorly fitted or top-dose-only effect; inactive = flat fitted curve, though single readings scatter.

The compounds below were run against Luciferin 4-monooxygenase (Photinus pyralis) (UniProt P08659) (assay: Primary firefly luciferase (FLuc) qHTS assay for identification of artifact compounds. (AID 1845220; also: nearly all actives have a fitted effect of over 60% in size)). Conditions: purified firefly luciferase, luminescence, 5 min; series mostly up to 54.1 µM.
Text: PI: Alexander Tropsha Ph.D.
UNC Eshelman School of Pharmacy
University of North Carolina, Chapel Hill, North Carolina
Hits from high-throughput screening (HTS) of chemical libraries are often false positives due to their interference with the assay detection technology. In response to this problem, we generated the largest publicly available library of chemical liabilities and developed a free webtool to predict HTS artifacts, both of which are described herein. More specifically, we generated, curated, and integrated HTS datasets for thiol reactivity, redox activity, and luciferase (firefly and nano) activity. Using these curated datasets, we developed and validated several Quantitative Structure-Interference Relationship (QSIR) models to predict nuisance behavior. […] These models were employed for virtual profiling of the National Center for Advancing Translational Science's (NCATS) in-house library, and 256 compounds for each assay were selected for the experimental validation of nuisance behavior. The BA for these external predictions ranged from 58 to 78% for compounds within the applicability domains of the models. […] The models developed in this study, along with aggregation models previously developed by our group (SCAM Detective) were implemented in "Liability Predictor," an online tool which may be used as part of chemical library design or for triaging HTS hits. Both the models and the curated datasets are publicly available at https://liability.mml.unc.edu/.
SEQUENCE No. (e.g., 1, 2, 3, etc.); […] (e.g., Cells, Incubation, Reagent, etc.); VALUE; DESCRIPTION.
1; Reagent; 3 uL; Luciferase substrate mixture.
2; Compounds and control; 16 nL; Kalypsis pin tool (Wako USA) equipped with a 1536-well pin head.
4; Reagent; 1 uL; Luciferase enzyme.
6; Detection; Luminescence, ViewLux microplate reader.
NOTES (numbers refer to Sequence numbers above)
1. 3 uL of luciferase substrate mixture containing D-luciferin and ATP (final concentrations of 10 uM and 10 uM, respectively) in assay buffer (10 mM Mg-acetate, 0.01% Tween-20, 0.05% bovine serum albumin, 50 mM Tris acetate, pH 7.6) was dispensed into all wells of a 1536-well assay plate (solid-bottom white plate; Greiner Bio One, Monroe, NC).
2. A Wako Pin-tool (Wako Automation, Richmond, VA) was used to transfer 16 nL of compounds (consisting of 7-plates in qHTS format, final concentration range 18.3 nM to 114 uM) or control PTC124 (final concentration range 1.22 nM to 40 uM).
3. 15 min. incubation at room temperature protected from light.
4. 1 uL of luciferase enzyme (final concentration 10 nM, Photinus pyralis luciferase) or buffer was dispensed for a final assay volume of 4 uL.
5. Plates were centrifuged (121xg, 15 seconds) and incubated for 5 minutes.
6. Samples were read for luminescence on a ViewLux CCD imager (PerkinElmer). Data were normalized to no-enzyme (0% activity) and no-inhibitor (DMSO; 100%) controls and the resulting percent inhibition data were fitted to a 4-parameter Hill equation using NCATS in-house software.
Potency is read from the fitted curve at half-maximal effect.

Question: With C=CC[N+]1([C@H]2C[C@H]3[C@@H]4CC[C@H]5C[C@H](OC(C)=O)[C@@H](N6CCCCC6)C[C@]5(C)[C@H]4CC[C@]3(C)[C@H]2OC(=O)CC)CCCCC1 as the compound, how does the Potency read?
Answer: inactive

Question: With CC(C(O)c1ccccc1)N(C)CCOC(c1ccccc1)c1ccccc1 (stereo not given) as the compound, how does the Potency read?
Answer: inactive

Question: COc1cc(C(=O)OC(COCCC(C)C)CN2CCOCC2)cc(OC)c1OC (stereo not given) was tested. Which Potency did it give?
Answer: inactive

Question: Which Potency does the source give for CC(=O)OCC(=O)Nc1cc(C#N)cc(NC(=O)COC(C)=O)c1Cl here?
Answer: inactive

Question: How did the Potency turn out when C=CCOc1cc(Cl)ccc1C(=O)NCCN(CC)CC was run?
Answer: inactive

Question: O=C(O)Cc1ccccc1Oc1ccc(Cl)cc1Cl was tested. Which Potency did it give?
Answer: inactive

Question: With CN1CCC(N(Cc2cccs2)c2ccccc2)CC1 as the compound, how does the Potency read?
Answer: inactive

Question: CCN(CC)CCOc1ccc(/C(=C(\Cl)c2ccccc2)c2ccccc2)cc1 was tested. Which Potency did it give?
Answer: inactive

Question: How did the Potency turn out when CC(=O)O[C@@H]1C(=O)O[C@@H]2[C@H]1OC(=O)[C@@H]2OC(C)=O was run?
Answer: inactive

Question: How did the Potency turn out when CC[N+]1(CC)CCC(=C(c2ccccc2)c2ccccc2)C1C (stereo not given) was run?
Answer: inactive

Question: With Cc1ccccc1C(=O)N1CC/C(=N\OS(=O)(=O)O)c2ccc(Cl)cc21 as the compound, how does the Potency read?
Answer: inactive

Question: For CO/N=C(/C(=O)N[C@@H]1C(=O)N2C(C(=O)O)=C(Cn3nnc(C)n3)CS[C@H]12)c1csc(N)n1, which Potency is on record?
Answer: inactive

Question: For O=[N+]([O-])c1ccc(-c2nc(-c3ccc(F)cc3)c(-c3ccncc3)[nH]2)cc1, which Potency is on record?
Answer: inactive

Question: For COc1cc(NS(=O)(=O)c2ccc(N)cc2)nc(C)n1, which Potency is on record?
Answer: inactive

Question: How did the Potency turn out when Cc1nn(-c2ccccc2)c(C)c1/C=N/N1CCN(Cc2ccccc2)CC1 was run?
Answer: inactive

Question: For Cc1cccc(N(C)C(=S)Oc2ccc3c(c2)CCC3)c1, which Potency is on record?
Answer: inactive

Question: For CN(C)C(=O)CNC(=O)Cc1ccccc1, which Potency is on record?
Answer: inactive

Question: With COC(=O)C1=C(C)NC(COC(N)=O)=C(C(=O)OC(C)C)C1c1cccc(Cl)c1Cl (stereo not given) as the compound, how does the Potency read?
Answer: inactive

Question: How did the Potency turn out when CC(=O)[C@H]1CC[C@H]2[C@@H]3C=CC4=CC(=O)CC[C@@]4(C)[C@@H]3CC[C@]12C was run?
Answer: inactive

Question: Which Potency does the source give for COc1ccccc1N1CCN(CCN2C(=O)CC3(CCCC3)CC2=O)CC1 here?
Answer: inactive

Question: With CN(C)c1cc2c(Nc3ccc4c(cnn4Cc4ccccc4)c3)ncnc2cn1 as the compound, how does the Potency read?
Answer: inactive

Question: Which Potency does the source give for COC(=O)C1=CO[C@@H](O)[C@@H]2C(CO)=CC[C@H]12 here?
Answer: inactive

Question: C[C@H](CN1CCCC1)C(=O)c1ccc(C(F)(F)F)cc1 was tested. Which Potency did it give?
Answer: inactive

Question: Which Potency does the source give for CCOC(=O)c1ccc(NC(=O)CN2CCCCC2)cc1 here?
Answer: inactive

Question: For CN1[C@@H]2CC[C@H]1CC(NC(=O)n1c(=O)[nH]c3ccccc31)C2 (stereo not given in full), which Potency is on record?
Answer: inactive

Question: For CC1c2ccccc2CN1NC(=O)c1ccc(Cl)c(S(N)(=O)=O)c1 (stereo not given), which Potency is on record?
Answer: inactive

Question: Which Potency does the source give for O=C1CC[C@H](C(=O)N2CCCCC2)N1 here?
Answer: inactive

Question: How did the Potency turn out when O=C1NC(=O)/C(=C/c2ccc3c(c2)OC(F)(F)O3)S1 was run?
Answer: 9.53 µM (active)

Question: With CCN1C(=O)c2ccccc2C1Nc1ccc(OCCN2CCCCC2)cc1 (stereo not given) as the compound, how does the Potency read?
Answer: inactive

Question: Clc1ccc2c(c1)N=C(N1CCNCC1)c1ccccc1N2 was tested. Which Potency did it give?
Answer: inactive

Question: With CC1CC(=O)NN=C1c1ccc(NCC(C)(C)NCC(O)COc2cc(Cl)ccc2C#N)cc1 (stereo not given) as the compound, how does the Potency read?
Answer: inactive

Question: How did the Potency turn out when CCNC(=O)NCCCOc1cccc(CN2CCCCC2)c1 was run?
Answer: inactive

Question: How did the Potency turn out when O=C(NN1CCCC1)NS(=O)(=O)c1ccc(Cl)cc1 was run?
Answer: inactive

Question: Which Potency does the source give for O=C1NC(c2cccc([N+](=O)[O-])c2)=CCN1c1ccccc1O here?
Answer: inactive

Question: How did the Potency turn out when O=C1[C@@H]2[C@H]3CC[C@H](C3)[C@@H]2C(=O)N1CCCCN1CCN(c2ncccn2)CC1 was run?
Answer: inactive

Question: How did the Potency turn out when CCCN(CCC)C(=O)C(CCC(=O)OCCCN1CCN(CCOC(=O)Cc2c(C)n(C(=O)c3ccc(Cl)cc3)c3ccc(OC)cc23)CC1)NC(=O)c1ccccc1 (stereo not given) was run?
Answer: inactive

Question: How did the Potency turn out when CC(=O)Nc1ccn(C2COC(COC(=O)c3ccccc3)O2)c(=O)n1 (stereo not given) was run?
Answer: inactive

Question: With CCCCNc1ccc(C(=O)OCCN(CC)CC)cc1 as the compound, how does the Potency read?
Answer: inactive

Question: OC1(c2ccc(Cl)c(C(F)(F)F)c2)CCN(CCCC(c2ccc(F)cc2)c2ccc(F)cc2)CC1 was tested. Which Potency did it give?
Answer: inactive

Question: With CO[C@]1(NC(=O)CSC(F)F)C(=O)N2C(C(=O)O)=C(CSc3nnnn3CCO)CO[C@H]21 as the compound, how does the Potency read?
Answer: inactive
